Experiment [1] can be described thus: sensitizers of A549 cells to miR-34 induction, primary screen, imaging, A549 dox-inducible miR-34, nuclei and caspase counts (AID 1347080). The following applies: A549 miR-34 inducible, Hoechst nuclei count, 48 h.
Experiment [2] in a line: survival rescue of mitochondrial mutant cells in low glucose, primary screen, MELAS cybrids, Rieske KO mouse fibroblasts, CellTiter-Glo (AID 1508586;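 active means mean z-score across replicates of 1.96 or higher in either the MELAS or the Rieske mutant cell line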;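 further: z relative to plate mean and SD of compound and empty wells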).
For experiment [3], the target named is NAD(+) hydrolase SARM1 (Homo sapiens) (UniProt Q6SZW1). Nature of the experiment: SARM1 TIR NADase inhibitors, cell lysate, NAD-Glo luminescence (AID 1508614;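 active means compound whose remaining NAD level is above about 45 nM, limit read from the data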). The following applies: SAM-TIR HEK293T lysate NADase, at 1 µM, stronger effect = higher value.
Chain of NAD(+) hydrolase SARM1 (Homo sapiens) (Q6SZW1 whole entry, looked up, the tested form may be a part): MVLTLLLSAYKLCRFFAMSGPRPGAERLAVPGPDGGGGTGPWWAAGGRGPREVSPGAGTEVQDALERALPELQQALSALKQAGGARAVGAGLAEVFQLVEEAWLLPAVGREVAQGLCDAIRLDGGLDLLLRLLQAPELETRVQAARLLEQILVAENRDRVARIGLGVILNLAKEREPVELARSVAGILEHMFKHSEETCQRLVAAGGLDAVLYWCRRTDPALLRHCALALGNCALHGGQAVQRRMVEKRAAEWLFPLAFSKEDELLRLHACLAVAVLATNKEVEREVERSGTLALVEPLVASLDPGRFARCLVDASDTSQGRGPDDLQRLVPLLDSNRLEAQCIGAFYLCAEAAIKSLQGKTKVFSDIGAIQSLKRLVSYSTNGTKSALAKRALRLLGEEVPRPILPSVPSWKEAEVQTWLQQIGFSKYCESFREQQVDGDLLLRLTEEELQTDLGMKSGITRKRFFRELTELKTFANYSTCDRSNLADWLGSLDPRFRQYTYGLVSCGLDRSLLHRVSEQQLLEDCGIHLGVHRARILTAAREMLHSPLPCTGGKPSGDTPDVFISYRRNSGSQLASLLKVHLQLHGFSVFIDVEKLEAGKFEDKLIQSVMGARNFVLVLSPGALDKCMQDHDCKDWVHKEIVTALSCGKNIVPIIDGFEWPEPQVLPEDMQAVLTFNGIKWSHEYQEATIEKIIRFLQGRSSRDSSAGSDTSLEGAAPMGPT
Experiment [4] concerns the target Mitogen-activated protein kinase 7 (Homo sapiens) (UniProt Q13164). Nature of the experiment: ERK5 transactivation activators in reporter cells, primary screen, cell-based, HTS (AID 1508626;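 active means luciferase signal above three times the same-plate solvent-only control wells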;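 further: luciferase driven by Gal4-ERK5 fusion binding five Gal4 sites before minimal TATA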). As to conditions: HeLa Gal4-ERK5 transactivation, 18 h, at 5 µM, stronger effect = higher value.
A short description of experiment [5]: viability rescue of complex I mutant cybrids, primary screen, cell-based, galactose medium, ATP luminescence (AID 1645843;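 active means z-score of at least 1.8 in each of two replicates, scored against plate mean and spread of sample wells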;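 further: positive z means more ATP and so rescue of galactose-driven cybrid death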). As to conditions: complex I mutant cybrid cells, 72 h, stronger effect = higher value.
Where [6] appears, read: stronger effect = lower value, cell number ratio, induced over uninduced.
The mark [7] stands for this setting: measured here: relative caspase fold change +Dox/-Dox.
Setting [8] is: measured here: total cells with miR-34 induction, stronger effect = lower value.
Where [9] appears, read: measured here: total cells without miR-34 induction.
Where [10] appears, read: MELAS cybrid survival, CellTiter-Glo 48 h, stronger effect = higher value.
Where [11] appears, read: Rieske KO mouse fibroblast survival, CellTiter-Glo 72 h.

Values joined by “and” are separate entries in the source; they are usually repeats but may differ in a detail not shown here. Identical values can stand only once. Active and inactive are the calls of the source.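 How the source made its calls, unless noted: active means compounds whose cell count with miR-34 switched on is under 0.7 times the count with it off; inactive means the rest.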

Chain of Mitogen-activated protein kinase 7 (Homo sapiens) (Q13164 whole entry, looked up, the tested form may be a part): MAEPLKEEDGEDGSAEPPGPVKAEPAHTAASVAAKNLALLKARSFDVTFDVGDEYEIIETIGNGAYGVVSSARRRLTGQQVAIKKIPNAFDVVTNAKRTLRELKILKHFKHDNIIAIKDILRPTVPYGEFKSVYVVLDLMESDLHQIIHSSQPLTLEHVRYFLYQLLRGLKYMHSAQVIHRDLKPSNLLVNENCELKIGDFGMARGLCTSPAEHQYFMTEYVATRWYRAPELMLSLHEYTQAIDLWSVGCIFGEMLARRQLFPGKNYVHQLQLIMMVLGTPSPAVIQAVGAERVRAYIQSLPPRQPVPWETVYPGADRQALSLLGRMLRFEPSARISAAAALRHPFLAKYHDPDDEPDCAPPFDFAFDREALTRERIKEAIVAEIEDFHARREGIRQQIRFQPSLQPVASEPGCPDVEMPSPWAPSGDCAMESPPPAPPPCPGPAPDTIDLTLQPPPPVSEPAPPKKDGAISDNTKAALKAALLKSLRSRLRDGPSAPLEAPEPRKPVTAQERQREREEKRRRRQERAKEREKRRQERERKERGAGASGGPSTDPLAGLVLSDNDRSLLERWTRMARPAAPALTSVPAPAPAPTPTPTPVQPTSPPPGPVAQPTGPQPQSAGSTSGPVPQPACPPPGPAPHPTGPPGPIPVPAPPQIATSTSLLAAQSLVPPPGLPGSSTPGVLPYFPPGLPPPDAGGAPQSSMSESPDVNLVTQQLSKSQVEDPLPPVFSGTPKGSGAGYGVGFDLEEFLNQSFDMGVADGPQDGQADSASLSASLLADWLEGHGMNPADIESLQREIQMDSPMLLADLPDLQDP

With `NCCCC[C@H](N[C@@H](CCc1ccccc1)C(=O)O)C(=O)N1CCC[C@H]1C(=O)O`, the fold change in experiment [1] (setting [6]) was 0.921 (inactive) and 0.874 (inactive) and 0.913 (inactive); in experiment [1] (setting [7]) it was 0.957 and 2.44 and 1.18. Also, the cell count was 8900 and 11300 and 9570 in experiment [1] (setting [8]); 9670 and 13000 and 10500 in experiment [1] (setting [9]). Further, the z-score in experiment [2] (setting [10]) was 0.256 (inactive) and -0.39 (inactive); in experiment [2] (setting [11]) it was -0.142 and -0.658; in experiment [5], 0.245 (inactive). Further, the remaining NAD in experiment [3] is 10 nM (inactive). The luciferase signal in experiment [4] is 92 AU (inactive).

With `Cc1cc(=O)[nH]c(=S)[nH]1`, the fold change is 0.999 (inactive) and 0.935 (inactive) in experiment [1] (setting [6]); 0.275 and 0.458 in experiment [1] (setting [7]). Besides, the cell count in experiment [1] (setting [8]) is 8050 and 11700; in experiment [1] (setting [9]), 8060 and 12500. The z-score in experiment [2] (setting [10]) is 0.105 (inactive); in experiment [2] (setting [11]) it was -0.199. Moreover, in experiment [3], the remaining NAD is 10 nM (inactive). The luciferase signal in experiment [4] is 100 AU (inactive).

For the compound `NC(N)=Nc1nc(CSCC/C(N)=N/S(N)(=O)=O)cs1`, the fold change was 0.977 (inactive) and 0.894 (inactive) and 0.942 (inactive) in experiment [1] (setting [6]); 1.04 and 0.96 and 0.999 in experiment [1] (setting [7]). Further, the cell count in experiment [1] (setting [8]) was 10400 and 8060 and 10100; in experiment [1] (setting [9]), 10600 and 9010 and 10700. The z-score in experiment [2] (setting [10]) is 0.33 (inactive) and 1.06 (inactive); in experiment [2] (setting [11]), 0.0847 and 0.907; in experiment [5] it was 0.125 (inactive) and 0.38 (inactive). The remaining NAD in experiment [3] is 10 nM (inactive). Moreover, in experiment [4], the luciferase signal was 72 AU (inactive).

Take `Nc1ccc(S(=O)(=O)Nc2ccc(Cl)nn2)cc1`: the fold change in experiment [1] (setting [6]) is 0.789 (inactive) and 0.924 (inactive); in experiment [1] (setting [7]), 1.6 and 3.43. The cell count in experiment [1] (setting [8]) was 7930 and 11400; in experiment [1] (setting [9]), 10000 and 12300. The values for the z-score in experiment [2] (setting [10]) and in experiment [2] (setting [11]) were 0.0891 (inactive) and 0.0567, respectively. The remaining NAD in experiment [3] is 10 nM (inactive). Besides, in experiment [4], the luciferase signal was 168 AU (inactive).

As for `COc1c2occc2c(OC)c2c(=O)cc(C)oc12`, the fold change in experiment [1] (setting [6]) is 0.924 (inactive); in experiment [1] (setting [7]), 1.18. Also, the cell count turned out to be 8440 in experiment [1] (setting [8]) and 9130 in experiment [1] (setting [9]). The figures for the z-score in experiment [2] (setting [10]) and in experiment [2] (setting [11]) were -0.15 (inactive) and -0.129, respectively. Also, in experiment [3], the remaining NAD was 10 nM (inactive). Further, the luciferase signal in experiment [4] is 80 AU (inactive).

Regarding `NC(=O)NC1NC(=O)NC1=O` (stereo not drawn), the fold change in experiment [1] (setting [6]) is 0.95 (inactive) and 0.875 (inactive); in experiment [1] (setting [7]) it was 1.05 and 3.99. The cell count is 8140 and 12000 in experiment [1] (setting [8]); 8570 and 13800 in experiment [1] (setting [9]). The z-score in experiment [2] (setting [10]) was -0.771 (inactive); in experiment [2] (setting [11]), 0.175. Further, in experiment [3], the remaining NAD is 10 nM (inactive). In addition, in experiment [4], the luciferase signal is 72 AU (inactive).

Take `CC1(C)OC(=O)NC1=O`: the fold change in experiment [1] (setting [6]) is 0.858 (inactive) and 0.827 (inactive); in experiment [1] (setting [7]) it was 1.35 and 1.46. In addition, the cell count in experiment [1] (setting [8]) was 8730 and 10500; in experiment [1] (setting [9]) it was 10200 and 12700. Also, the figures for the z-score in experiment [2] (setting [10]) and in experiment [2] (setting [11]) were -0.0486 (inactive) and -0.442, respectively. In addition, the remaining NAD in experiment [3] is 10 nM (inactive). In experiment [4], the luciferase signal was 64 AU (inactive).

In the case of `Cc1ccsc1/C=C/C1=NCCCN1C`, the fold change in experiment [1] (setting [6]) was 0.892 (inactive) and 0.795 (inactive); in experiment [1] (setting [7]), 1.23 and 5.32. The cell count was 8120 and 10200 in experiment [1] (setting [8]); 9110 and 12800 in experiment [1] (setting [9]). Moreover, the results for the z-score in experiment [2] (setting [10]) and in experiment [2] (setting [11]) were -0.598 (inactive) and 0.242, respectively. Moreover, the remaining NAD in experiment [3] is 10 nM (inactive). Besides, the luciferase signal in experiment [4] is 88 AU (inactive).

For `Cc1c(Cl)cccc1Nc1ccccc1C(=O)O`, the fold change in experiment [1] (setting [6]) is 0.957 (inactive) and 1.02 (inactive) and 0.935 (inactive); in experiment [1] (setting [7]), 1 and 0.422 and 1.23. Further, the cell count is 9330 and 8170 and 9290 in experiment [1] (setting [8]); 9750 and 8010 and 9940 in experiment [1] (setting [9]). Further, the z-score in experiment [2] (setting [10]) was -0.324 (inactive) and 0.232 (inactive) and 0.0953 (inactive); in experiment [2] (setting [11]) it was -0.0198 and -0.0599 and -0.617; in experiment [5], 1.29 (inactive). In experiment [3], the remaining NAD was 10 nM (inactive). Further, in experiment [4], the luciferase signal was 52 AU (inactive).

As for `Oc1c(Cl)cc(Cl)c(Cl)c1Cc1c(O)c(Cl)cc(Cl)c1Cl`, the fold change in experiment [1] (setting [6]) was 1.05 (inactive) and 0.85 (inactive); in experiment [1] (setting [7]), 2.17 and 2.72. In addition, the cell count in experiment [1] (setting [8]) is 2100 and 2440; in experiment [1] (setting [9]), 2010 and 2860. In addition, the results for the z-score in experiment [2] (setting [10]), in experiment [2] (setting [11]) and in experiment [5] were -0.483 (inactive), 0.0864 and -1.5 (inactive), respectively. In addition, the remaining NAD in experiment [3] was 10 nM (inactive). Also, the luciferase signal in experiment [4] was 28 AU (inactive).

`CC(C)NCC(O)c1ccc2ccccc2c1` (stereo not drawn): the fold change in experiment [1] (setting [6]) was 0.951 (inactive) and 0.938 (inactive) and 0.885 (inactive); in experiment [1] (setting [7]) it was 0.594 and 1.29 and 1.16. The cell count in experiment [1] (setting [8]) was 8750 and 8620 and 9710; in experiment [1] (setting [9]), 9200 and 11000. The z-score is 0.654 (inactive) and -0.419 (inactive) in experiment [2] (setting [10]); -0.347 and -0.52 in experiment [2] (setting [11]); 0.85 (inactive) and 0.48 (inactive) in experiment [5]. Also, the remaining NAD in experiment [3] was 10 nM (inactive). Also, in experiment [4], the luciferase signal was 36 AU (inactive).

As to `CCN(CCCCOC(=O)c1ccc(OC)c(OC)c1)C(C)Cc1ccc(OC)cc1` (stereo not drawn), the fold change was 0.98 (inactive) and 0.929 (inactive) in experiment [1] (setting [6]); 1.13 and 3.04 in experiment [1] (setting [7]). Further, the cell count was 7620 and 11300 in experiment [1] (setting [8]); 7780 and 12200 in experiment [1] (setting [9]). The z-score in experiment [2] (setting [10]) was 1.33 (inactive); in experiment [2] (setting [11]) it was 0.343. Further, the remaining NAD in experiment [3] is 10 nM (inactive). In experiment [4], the luciferase signal was 52 AU (inactive).

As for `CCCCC(CC)CN1CN(CC(CC)CCCC)CC(C)(N)C1` (stereo not drawn), the figures for the fold change in experiment [1] (setting [6]) and in experiment [1] (setting [7]) were 0.838 (inactive) and 1.46, respectively. The figures for the cell count in experiment [1] (setting [8]) and in experiment [1] (setting [9]) were 8130 and 9710, respectively. The z-score in experiment [2] (setting [10]) was -1.45 (inactive); in experiment [2] (setting [11]) it was -0.231. In addition, the remaining NAD in experiment [3] is 10 nM (inactive). Also, the luciferase signal in experiment [4] is 88 AU (inactive).

In the case of `C[C@@](Cc1ccc(O)c(O)c1)(NN)C(=O)O`, the fold change is 0.855 (inactive) and 0.878 (inactive) and 0.94 (inactive) in experiment [1] (setting [6]); 1.15 and 0.758 and 1.14 in experiment [1] (setting [7]). For the same compound, the cell count in experiment [1] (setting [8]) was 8030 and 8200 and 9200; in experiment [1] (setting [9]), 9400 and 9340 and 9790. Also, the z-score in experiment [2] (setting [10]) is -0.318 (inactive) and -0.0378 (inactive) and 0.282 (inactive); in experiment [2] (setting [11]), 0.573 and -0.159 and -0.894; in experiment [5], 1.23 (inactive) and -0.53 (inactive). The remaining NAD in experiment [3] was 10 nM (inactive). The luciferase signal in experiment [4] is 56 AU (inactive).

On to `O=C(O)CCNC(=O)c1ccccc1`, for which the figures for the fold change in experiment [1] (setting [6]) and in experiment [1] (setting [7]) were 0.9 (inactive) and 0.686, respectively. Further, the cell count in experiment [1] (setting [8]) is 8280; in experiment [1] (setting [9]), 9200. For the same compound, the z-score in experiment [2] (setting [10]) is -0.217 (inactive); in experiment [2] (setting [11]), -0.148. Further, the remaining NAD in experiment [3] was 10 nM (inactive). For the same compound, the luciferase signal in experiment [4] is 20 AU (inactive).

On to `O=C(O)c1ccccc1O`, for which the fold change in experiment [1] (setting [6]) is 0.935 (inactive) and 0.936 (inactive); in experiment [1] (setting [7]) it was 0.622 and 2.5. The cell count in experiment [1] (setting [8]) was 8100 and 11600; in experiment [1] (setting [9]) it was 8660 and 12400. Further, the figures for the z-score in experiment [2] (setting [10]) and in experiment [2] (setting [11]) were -0.0591 (inactive) and -0.159, respectively. For the same compound, the remaining NAD in experiment [3] is 10 nM (inactive). In addition, in experiment [4], the luciferase signal is 24 AU (inactive).

Regarding `Cc1ccc(C(=O)c2ccc(CC(=O)O)n2C)cc1`, the fold change in experiment [1] (setting [6]) is 0.916 (inactive) and 0.846 (inactive) and 0.923 (inactive); in experiment [1] (setting [7]) it was 1.2 and 2.52 and 1.03. Moreover, the cell count is 9430 and 10400 and 9670 in experiment [1] (setting [8]); 10300 and 12300 and 10500 in experiment [1] (setting [9]). The z-score is 0.498 (inactive) and 0.311 (inactive) in experiment [2] (setting [10]); 0.161 and -0.684 in experiment [2] (setting [11]); 1.02 (inactive) in experiment [5]. In addition, the remaining NAD in experiment [3] is 10 nM (inactive). In experiment [4], the luciferase signal was 84 AU (inactive).

(Values after PubChem BioAssay.)
